Our source for the inhibition values is PubChem BioAssay.

For test [1], the system named is transactivating tegument protein VP16 (Human herpesvirus 1). In words: VP16 transactivation reporter inhibitors, counter-screen for SRC2 inhibitor project, cell-based, luminescence, single concentration (AID 652007; in the data active = inhibition above about 36%). The settings on record: cell-based VP16 transactivation luciferase reporter, at 8.9 µM, hits give high values. In general terms: The purpose of a counterscreen is to sort out artefacts and off-target activity.

For test [2], the target named is Nuclear receptor coactivator 2 (Homo sapiens) (UniProt Q15596). Kind of test: SRC2 coactivator transcriptional activity inhibitors, confirmation, cell-based, luminescence, HEK293, triplicate (AID 652008).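 Also: 0% = DMSO-treated cells and 100% = Gossypol at 36 µM.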 The settings on record: HEK293 GAL4-SRC2 luciferase reporter, at 8.9 µM, hits give high values.

Unmarked numbers belong to inactive results. Active and inactive are the calls of the source.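 The calls were made as follows, unless noted: active = mean inhibition above 46.5%, the solvent-only control mean plus 3 SD; inactive = the rest.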

Nuclear receptor coactivator 2 (Homo sapiens), sequence (Q15596 whole entry, looked up, the tested form may be a part): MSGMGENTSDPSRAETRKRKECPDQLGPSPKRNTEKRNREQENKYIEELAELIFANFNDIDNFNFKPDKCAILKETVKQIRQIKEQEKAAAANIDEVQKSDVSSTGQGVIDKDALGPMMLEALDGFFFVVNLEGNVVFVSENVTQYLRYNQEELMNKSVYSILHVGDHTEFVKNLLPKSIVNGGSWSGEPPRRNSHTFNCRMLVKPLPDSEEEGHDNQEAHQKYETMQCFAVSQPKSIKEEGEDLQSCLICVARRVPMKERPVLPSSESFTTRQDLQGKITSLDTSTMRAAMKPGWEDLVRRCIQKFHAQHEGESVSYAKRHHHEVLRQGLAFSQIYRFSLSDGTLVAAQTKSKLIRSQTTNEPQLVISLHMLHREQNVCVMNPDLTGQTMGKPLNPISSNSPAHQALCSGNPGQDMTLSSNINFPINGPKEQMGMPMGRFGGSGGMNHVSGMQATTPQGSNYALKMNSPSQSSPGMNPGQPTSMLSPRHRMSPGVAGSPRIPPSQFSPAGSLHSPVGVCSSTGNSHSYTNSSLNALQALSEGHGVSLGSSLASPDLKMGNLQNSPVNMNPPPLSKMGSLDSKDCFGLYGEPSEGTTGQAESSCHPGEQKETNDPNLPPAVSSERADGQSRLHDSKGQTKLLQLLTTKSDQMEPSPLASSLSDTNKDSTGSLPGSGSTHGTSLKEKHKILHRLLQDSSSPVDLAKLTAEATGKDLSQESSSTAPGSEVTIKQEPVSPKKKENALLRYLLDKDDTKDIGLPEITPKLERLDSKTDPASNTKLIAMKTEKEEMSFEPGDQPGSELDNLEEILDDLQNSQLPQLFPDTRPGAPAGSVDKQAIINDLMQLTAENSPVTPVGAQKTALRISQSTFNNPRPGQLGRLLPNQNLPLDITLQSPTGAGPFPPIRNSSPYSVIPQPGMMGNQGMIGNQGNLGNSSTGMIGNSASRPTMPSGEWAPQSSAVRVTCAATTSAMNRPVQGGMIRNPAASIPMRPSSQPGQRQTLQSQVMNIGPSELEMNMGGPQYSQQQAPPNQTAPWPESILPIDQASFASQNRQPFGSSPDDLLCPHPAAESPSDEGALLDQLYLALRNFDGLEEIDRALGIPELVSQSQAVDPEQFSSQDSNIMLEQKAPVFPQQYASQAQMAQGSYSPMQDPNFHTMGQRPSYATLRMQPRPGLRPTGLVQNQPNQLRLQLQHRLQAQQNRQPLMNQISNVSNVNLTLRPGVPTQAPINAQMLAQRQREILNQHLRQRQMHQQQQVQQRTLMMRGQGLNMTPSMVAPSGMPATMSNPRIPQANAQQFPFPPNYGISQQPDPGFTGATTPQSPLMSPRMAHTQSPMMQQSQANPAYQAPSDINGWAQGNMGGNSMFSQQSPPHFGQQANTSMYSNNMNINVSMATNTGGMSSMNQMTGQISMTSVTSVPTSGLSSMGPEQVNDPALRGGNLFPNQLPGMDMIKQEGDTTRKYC

In the case of `CC(=O)N(Cc1ccc(F)cc1)C1=C(NCCc2ccccc2)C(=O)c2ccccc2C1=O`, the inhibition – broadly, the drop in the measured response relative to a control, in per cent – in test [1] is 14.1%; in test [2], 20%.
For the compound `COc1ccc(NC(=O)NCc2ccccc2F)cc1OC`, the inhibition was -0.66% in test [1] and -17.2% in test [2].
Turning to `CC(C)Oc1ccc(S(=O)(=O)N2CCCCC2)cc1NC(=O)C1CCCC1`, the inhibition in test [1] is 11.3%; in test [2], 2.87%.
`C(=N\Nc1nc2ccccc2s1)/c1ccccn1`: the inhibition in test [1] is 49.5% (active); in test [2], 52.3% (active).
For `COCc1cc(C)[nH]c(=O)c1C(=O)NC12CC3CC(CC(C3)C1)C2`, the inhibition was 15.4% in test [1] and -11% in test [2].
In the same order, the values of `NCCN1C(=O)S/C(=C\c2ccc3c(c2)OCO3)C1=O` are 44% (active) and 56.6% (active).
With `CC(C)(C)c1ccc(/C=C/C(=O)NCCCN2CCOCC2)cc1`, the figures for the inhibition in test [1] and in test [2] were -13.2% and 4.98%, respectively.
Take `Oc1ccc(N=Nc2ccc3c(c2)OCCO3)c2ncccc12`: the results for the inhibition in test [1] and in test [2] were -13.1% and 13.6%, respectively.
Regarding `O=C(NCc1ccco1)/C(=C/c1cccc([N+](=O)[O-])c1)NC(=O)c1ccco1`, the inhibition in test [1] was -6.26%; in test [2] it was -17.7%.
For `Nn1c(SCC(=O)Nc2cccc3ccccc23)nnc1-c1cc(-c2ccc(Cl)cc2)n[nH]1`, the inhibition was 51% (active) in test [1] and 15.4% in test [2].
The corresponding values for `CC(=O)Nc1ccc(NC(=O)c2ccc(-c3ccnn3C)c3ccoc23)cc1` are -6.57% and 26.4%.
Turning to `CC(C)(C)c1ccc(OCCC(=O)OCC(=O)NC2CC2)cc1`, the results for the inhibition in test [1] and in test [2] were 23.8% and 2.38%, respectively.
The corresponding values for `COC(=O)C1CN(Cc2ccccc2)CCS(=O)(=O)N1Cc1cn(Cc2ccc(Cl)cc2)nn1` (centres undefined) are -13.7% and -3.09%.
For `Cc1ccc(O)c(NC(=O)c2cc([N+](=O)[O-])ccc2Cl)c1`, the inhibition was 8.71% in test [1] and 44.2% in test [2].
Regarding `O=C(CCCN1C(=O)/C(=C/c2ccccc2)SC1=S)NCCCn1ccnc1`, the inhibition in test [1] is 35.9% (active); in test [2], 26.1%.
The corresponding values for `Cc1ccc(CN2CCC(C(=O)Nc3ccc(Oc4cccnc4)cc3)CC2)cc1` are 7.59% and -0.58%.
For `O=C(CN1C(=O)NC2(CCCCCC2)C1=O)Nc1ccc(Br)cc1Br`, the inhibition was -12.2% in test [1] and 2.3% in test [2].
In the same order, the values of `O=[N+]([O-])c1cccc2cnccc12` are -10.2% and 3.57%.
The corresponding values for `O=C(O)/C=C/C(=O)N(CC1CCCO1)C1CC(=O)N(c2c(Cl)cccc2Cl)C1=O` (centres undefined) are -22.7% and -29.3%.
As to `Cc1cc(-c2ccccc2)n(-c2cc(N/N=C/c3ccccc3O)ncn2)n1`, the inhibition in test [1] is -0.63%; in test [2], 51.5% (active).
`Cc1csc2ncnc(N3CCN(C(=O)Nc4ccc(OC(F)(F)F)cc4)CC3)c12`: the inhibition in test [1] was 1.45%; in test [2], 26.6%.
The corresponding values for `CCc1cc2c(Sc3nc4ccccc4s3)ncnc2s1` are 36.6% (active) and 42.6%.
On to `Cc1ccc(C(=O)OCC(=O)NC2CCCC(C)C2C)cc1S(=O)(=O)N1CCCCC1` (centres undefined), for which the figures for the inhibition in test [1] and in test [2] were -10.8% and 9.97%, respectively.
Regarding `CCS(=O)(=O)c1ncc(Cl)c(C(=O)Nc2ccc(C)cc2)n1`, the inhibition in test [1] was 1.43%; in test [2] it was 0.68%.
On to `CCOn1c(=O)c[n+]([O-])c2ccccc21`, for which the inhibition is 9.21% in test [1] and -6.65% in test [2].
In the case of `CN(C(=O)CCc1nnc(-c2ccc(-c3ccccc3)cc2)o1)C1CCOCC1`, the figures for the inhibition in test [1] and in test [2] were -6.16% and 26.7%, respectively.
For `CS(=O)(=O)Nc1cccc(NC(=O)C2Cc3c(-c4cccc(F)c4)ccnc3O2)c1` (centres undefined), the inhibition was 21.8% in test [1] and 36.3% in test [2].
As for `Cn1nnnc1Sc1ncnc2scc(-c3cccc(F)c3)c12`, the inhibition in test [1] is 7.55%; in test [2], 38.1%.
With `O=C(NCCc1ccccc1)c1ccc2c(c1)OCO2`, the results for the inhibition in test [1] and in test [2] were -13.4% and 16.7%, respectively.
Regarding `CC(C)c1cc(CNC(=O)c2ccc(OC3CCN(Cc4ccccn4)CC3)cc2)on1`, the inhibition in test [1] is -9.72%; in test [2] it was 11.8%.
Consider `O=C(O)c1ccc(Oc2ccc(S(=O)(=O)c3ccc(C(=O)O)c(C(=O)O)c3)cc2)cc1`, for which the inhibition in test [1] was -6.88%; in test [2], -6.84%.
The corresponding values for `Cc1ccc(C)c(S(=O)(=O)N2CCN(C(=O)C3CCN(c4ncnc5sc(C)c(C)c45)CC3)CC2)c1` are 15.6% and 38.6%.
Consider `CCN(CC)S(=O)(=O)c1cccc(C(=O)N/N=C/c2cccc(O)c2O)c1`, for which the inhibition is -46.8% in test [1] and -7.21% in test [2].
Consider `CNC(=O)c1nnsc1S(=O)(=O)c1ccc(Cl)cc1`, for which the inhibition in test [1] and in test [2] was 49.1% (active) in each case.
As for `CCCSc1ccc2nc(-c3ccccc3)cn2c1`, the inhibition was -24.4% in test [1] and 58% (active) in test [2].
For `Cc1ccc(-c2nnc(SCCC(=O)N3CCOCC3)o2)cc1`, the inhibition was -40.9% in test [1] and -16.8% in test [2].
For `Cc1sc2ncnc(N3CCC(C(=O)Nc4ccc(S(N)(=O)=O)cc4)CC3)c2c1C`, the inhibition is -3.11% in test [1] and 30.8% in test [2].
Turning to `CCOc1ccc(-c2cc(CCCC(=O)N3CCN(c4ccc(OC)cc4)CC3)no2)cc1`, the inhibition in test [1] is 4.64%; in test [2], 18.6%.
In the same order, the values of `Cc1ccc(S(=O)(=O)C[C@@H]2OC[C@H](C)N2S(=O)(=O)c2ccc(C)cc2)cc1` are 1.93% and -6.07%.
In the same order, the values of `Cc1ccc(NC(=O)C2(C)CCN2C(=O)CC(c2ccccc2)c2ccccc2)cc1` (centres undefined) are -6.43% and -7.67%.
`COc1cccc(/C=C2\SC(=S)N(CCCC(=O)N3CCCCC3CCO)C2=O)c1` (centres undefined): the inhibition was 51.2% (active) in test [1] and 52.2% (active) in test [2].
The corresponding values for `COc1ccc(O)c(/C=N/NC(=O)c2ccc(CSc3nc(C)cc(C)n3)cc2)c1` are 0.19% and 26.4%.
In the same order, the values of `Cc1ccc(NC(=O)CSc2ncnc3ccccc23)cc1S(=O)(=O)N1CCCCCC1` are 12.7% and 20.7%.
The corresponding values for `CCOC(=O)C1=CCN(S(=O)(=O)c2cccc(Cl)c2)C1c1ccc(Cl)c(Cl)c1` (centres undefined) are -7.88% and 7.77%.
In the case of `O=C(CNC(=O)c1ccc2c(c1)OCO2)Nc1cccc(Br)c1`, the inhibition was -13.8% in test [1] and -16.3% in test [2].
For the compound `C=C(C)C(=O)OC1(C(F)(F)F)Oc2cc(C)ccc2NC1=O` (centres undefined), the inhibition in test [1] was -6.48%; in test [2], 17.5%.
In the same order, the values of `Cc1cccc(N(Cc2ccccc2)C(=O)CCl)c1` are 15% and 33.4%.
Take `Cn1c(=O)c(=O)n(C)c2cc(S(=O)(=O)Nc3ccc4c(c3)OCCO4)ccc21`: the inhibition in test [1] was -4.82%; in test [2], 47.5% (active).
Take `CCC(=O)N1N=C(c2cccs2)CC1c1ccc(C)cc1` (centres undefined): the inhibition is -15.8% in test [1] and -13.8% in test [2].
For the compound `CC1=CC(C)(C)Nc2ccc(OC(=O)CN3C(=O)c4ccccc4C3=O)cc21`, the inhibition in test [1] was -37.1%; in test [2] it was 26.9%.
As to `CN1CCN(c2ccc(NC(=O)c3cc(S(N)(=O)=O)ccc3N3CCOCC3)cc2)CC1`, the figures for the inhibition in test [1] and in test [2] were -1.08% and -8.5%, respectively.
Take `Cc1ccc(S(=O)(=O)N2CCN(C(=O)c3cc4c(C)nn(-c5ccccc5C)c4s3)CC2)cc1`: the inhibition was 4.9% in test [1] and 4.62% in test [2].
The corresponding values for `O=S(=O)(c1cccc2cnccc12)N1CCNCC1` are 5.01% and 48.1% (active).
With `COc1ccc(C(=O)c2[nH]c(N)c(C(=O)NCCc3c[nH]c4ccccc34)c2-c2ccc(OC)c(OC)c2)cc1`, the inhibition in test [1] was -9.46%; in test [2], -4.51%.
For `Cc1nc(SCc2ccc(C(=O)O)cc2)nc2c1CCCC2`, the inhibition in test [1] is 10.8%; in test [2] it was 23.6%.
For `COC(=O)c1nn(-c2ccc3c(c2)CCN3C(C)=O)cc1O`, the inhibition in test [1] was -21.8%; in test [2] it was 43.5%.
Take `Cc1cc(Cl)n2c(nc3ccccc32)c1C#N`: the inhibition in test [1] is 4.56%; in test [2] it was 28.4%.
For `O=[N+]([O-])c1ccc(-c2ccc(S(=O)(=O)NCCN3CCCC3)cc2)cc1`, the inhibition in test [1] was 12.2%; in test [2] it was 17.4%.
Consider `CCOc1ccc(CN(C)C(=O)CCl)cc1`, for which the inhibition was 30.9% in test [1] and 35.6% in test [2].
As to `N=c1c2c3c(sc2ncn1N)CCCCC3`, the inhibition was 2.99% in test [1] and -23.5% in test [2].
The corresponding values for `Cc1ccc2c(c1)sc(=NC(=O)c1cccs1)n2C` are -58.3% and -3.83%.
In the same order, the values of `O=C(Nc1nc2cc3c(cc2s1)OCCO3)c1ccco1` are 24.9% and 56.3% (active).
With `Nc1ccc(C(=O)n2c3ccccc3c3ccccc32)cc1`, the inhibition in test [1] was 20.2%; in test [2], 17.5%.
Turning to `Cc1ccc(C(=O)Nc2nc3ccccc3[nH]2)cc1`, the figures for the inhibition in test [1] and in test [2] were -3.8% and 49.1% (active), respectively.
The corresponding values for `O=C(CN1CCN(S(=O)(=O)c2ccc(F)c(F)c2)CC1)Nc1ccccc1C(=O)NC1CC1` are -15.4% and -35.8%.
Consider `COc1cccc(N2CCN(c3ncnc4c3[nH]c3ccccc34)CC2C)c1` (centres undefined), for which the inhibition in test [1] was 63.8% (active); in test [2], 12.8%.
For the compound `CCCCn1c(CCC)nc([N+](=O)[O-])c1Sc1ccc(Cl)cn1`, the inhibition in test [1] is 13.2%; in test [2], 20.7%.
For the compound `COCCN(C(=O)CC1C(=O)NCCN1Cc1ccc(-c2ccccc2)cc1)C(C)C` (centres undefined), the inhibition in test [1] is -1.75%; in test [2] it was -6.54%.
The corresponding values for `O=C(CCCN1C(=O)/C(=C/c2ccc3c(c2)OCO3)SC1=S)Nc1ccc(C(=O)O)cc1` are 53.6% (active) and 36.2%.
With `O=C(NCCCN1CCOCC1)c1cc(-c2ccc(Br)cc2)on1`, the values for the inhibition in test [1] and in test [2] were -7.7% and 13.1%, respectively.
As to `O=C(Nc1ccc(NC(=O)c2ccco2)cc1)c1ccc2c(c1)OCCO2`, the results for the inhibition in test [1] and in test [2] were -30.2% and 12.1%, respectively.
Turning to `O=C1C=CC(=O)C(CNc2ccc(C(=O)OCc3ccccc3)cc2)=C1`, the inhibition is 38.2% (active) in test [1] and 39.2% in test [2].
